Measurements reported in PubChem BioAssay AID598 (SRMLSC, 2007).
About 5,100 (6%) of roughly 85,000 compounds were called active. The full list was thinned out, with actives kept by preference. Values without a mark were called inactive.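 How the source made its calls: active means viability at or below 40%; inactive means viability above 40%.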

Test: H69AR cell viability reduction – human, 86K library, primary screen (AID 598);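 further: multidrug resistant small cell line overexpressing MRP-1 efflux transporter; 100% = mean luminescence of untreated control wells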
Details: H69AR lung tumor viability, ATP luminescence, 72 h; at 10 µM; active compounds read low

| SMILES | viability |
| --- | --- |
| FC(F)(F)c1cc(-c2ccco2)nc(NCc2ccc(Cl)cc2)n1 | 101% |
| COc1c(F)c(F)c(C(=O)O)c(Nc2ccccc2C)c1F | 98.5% |
| CC(OC(=O)CN1C(=O)C2CCCCC2C1=O)C(=O)Nc1ncc(Cl)cc1Cl (stereo unspecified) | 101% |
| CC(C)(C)C1CCc2c(sc3nc(SCC(N)=O)nc(N)c23)C1 (stereo unspecified) | 2.44% (active) |
| Cc1ccc(-n2nc3cc(C)c(NC(=O)c4cccnc4)cc3n2)cc1 | 82% |
| COc1ccccc1NS(=O)(=O)N(C)C | 104% |
| O=C(CN1C(=O)CC(c2ccccc2)=Nc2ccccc21)NC1CCCCC1 | 77.6% |
| CC(=O)c1ccc(S(=O)(=O)N2CCN(c3nc4c(C)c(C)ccc4cc3C#N)CC2)cc1 | 36% (active) |
| Cc1ccc2c(Cl)c(C(=O)NCCCn3ccnc3)sc2c1 | 88.9% |
| O=c1onc(-c2cccs2)n1Cc1ccccc1 | 95.9% |
| CCCCC(=O)Nc1ccc(C(=O)NCCCn2ccnc2)cc1 | 7.32% (active) |
| O=C(Nc1cccc(Cl)c1)Nc1nnc(-c2ccccc2)o1 | 70.9% |
| CCCCCc1ccc(-c2ccc(C(=O)O)cc2)nc1 | 35.7% (active) |
| CN(c1nc2ccccc2n2c(-c3ccco3)nnc12)S(=O)(=O)c1ccccc1 | 96.1% |
| Cn1nc(-c2ccc(Cl)cc2)c2cc(C(=O)NCc3ccco3)sc21 | 68.1% |
| Cc1ccc(S(=O)(=O)NC(=O)COc2ccccc2C)cc1 | 97.9% |
| COc1cc(C2CC(=O)c3cnc(NC(C)=O)nc3C2)cc(OC)c1OC (stereo unspecified) | 74% |
| O=C(/C=C/c1ccc(Cl)cc1Cl)c1cccnc1 | 0.85% (active) |
| COc1ccc(S(=O)(=O)Nc2ccc(F)cc2)c(C)c1C | 101% |
| CCOC(=O)N1CC=C2C(C#N)=C(N)C(C#N)(C#N)[C@H](c3cccs3)[C@H]2C1 | 61.6% |
| COC(=O)C(NC(C)=O)(Nc1nc2c(s1)CCCC2)C(F)(F)F (stereo unspecified) | 91.5% |

| SMILES | viability |
| --- | --- |
| Cc1nn(-c2ccccc2)c2sc(C(=O)N(Cc3ccco3)C(C)C(=O)NC(C)(C)C)cc12 (stereo unspecified) | 7.03% (active) |
| c1ccc(-n2ncc3c2ncn2c(CSc4nc5ccccc5s4)nnc32)cc1 | 5.83% (active) |
| COc1cc(C)c(C(C)C)cc1S(=O)(=O)n1ccnc1 | 101% |
| Nc1nonc1-c1nc2ccccc2n1CCC(=O)O | 109% |
| CCOc1ccc(Nc2oc(Cc3ccccc3)nc2C#N)cc1 | 78% |
| O=C1CSC(c2cccc(F)c2)N1c1ccc(O)cc1 (stereo unspecified) | 101% |
| Cc1onc(-c2ccccc2Cl)c1C(=O)OCC(=O)c1ccccc1 | 97% |
| O=C(CSc1nnc(-c2cccs2)n1-c1ccccc1)N1CCN(C(=O)c2ccco2)CC1 | 81.3% |
| CCSc1ccccc1C(=O)NCc1ccc(OC)cc1 | 92.6% |
| O=C(c1cc2c(s1)CCC2)N1CCN(c2ccccc2)CC1 | 39.4% (active) |
| CCOC(=O)CN1C(=O)C(=O)c2cc(C)ccc21 | 20.2% (active) |
| COCCOC(=O)C1=C(C)N=c2s/c(=C\c3cccs3)c(=O)n2C1c1cccs1 (stereo unspecified) | 80.7% |
| COC(=O)c1ccccc1NC(=O)Cn1nc(C(F)(F)F)c2c1CCC2 | 84.3% |
| CSc1nc(N)c(C#N)c(-c2ccccc2Cl)c1C#N | 21.8% (active) |
| COc1ccccc1CNS(=O)(=O)c1ccc(C)cc1 | 86.8% |
| CC1CCN(C(=O)CN(c2ccc(Oc3ccccc3)cc2)S(C)(=O)=O)CC1 | 85% |
| c1ccc2c(c1)C(=NC1CCCCC1)NC2=NC1CCCCC1 | 15.9% (active) |
| CNC(=O)c1ccc2nc(NC(C)=O)sc2c1 | 99% |
| COc1ccccc1C(=O)N1CC2(C)CC1CC(C)(C)C2 (stereo unspecified) | 84.2% |
| N#Cc1c2c(c(N3CCN(CCO)CC3)n3c1nc1ccccc13)CCCC2 | 85.5% |
| CC(C)Oc1ccc(Oc2ccc(C(F)(F)F)cn2)cc1 | 98.7% |

| SMILES | viability |
| --- | --- |
| CC/C(O)=N\S(=O)(=O)c1ccc(N=NN(C)C)cc1 | 85.7% |
| C=CCN(C(=O)Cn1ncc2c1-c1cc(C)ccc1OC2)c1ccccc1 | 84.9% |
| N=c1c2c(-c3ccccc3)c(-c3ccccc3)n(Cc3ccccc3)c2ncn1CCCO | 0.82% (active) |
| COc1ccc(C(=O)OCC(=O)NCC2CCCCC2)cc1S(=O)(=O)N1CCCc2ccccc21 | 72.3% |
| COc1ccc(CCNS(=O)(=O)c2ccc(Cl)s2)cc1OC | 93% |
| COc1nc(NC2CCCCC2)nc(N2CCCCCC2)n1 | 61.9% |
| COCCn1c(=S)[nH]c2cc(C(=O)NCCc3ccc(OC)c(OC)c3)ccc2c1=O | 78.1% |
| Cc1cccc(C(=O)N2CCCN(C(=O)c3cccc(C)c3)CC2)c1 | 94.6% |
| CCCc1noc2c1/C(=N\O)CCC2 | 111% |
| COc1ccc(C)cc1NC(=O)CCS(=O)(=O)c1cccc2nonc12 | 89% |
| O=C(Cn1cnc2c(cnn2-c2ccccc2)c1=O)NCc1ccccc1 | 30.8% (active) |
| C=C(C)Cn1c(SCC(=O)NCc2ccco2)nc2sc3c(c2c1=O)CCC3 | 49.4% |
| O=C(NCc1ccco1)c1nc(-c2ccccc2)n(-c2ccccc2)n1 | 75% |
| CC(=O)NC1=NN(C(C)=O)C(C)(c2ccc(Cl)s2)S1 (stereo unspecified) | 17.3% (active) |
| COC(=O)c1ccccc1NC(=O)Cc1ccccc1OC | 94.2% |
| C=CCn1c(N)c(S(=O)(=O)c2cccs2)c2nc3ccccc3nc21 | 76.4% |
| CC(C)(C)n1nnnc1C(c1ccc(Cl)cc1)N1CCSCC1 (stereo unspecified) | 82.5% |
| COc1ccc(-n2nnnc2SCC(=O)Nc2ccccc2)cc1 | 103% |
| CCOc1nc(-c2ccc(OC)cc2)ccc1-c1noc(-c2cc(OC)c(OC)c(OC)c2)n1 | 13.9% (active) |
